The test system of experiment [1] is Schistosoma mansoni schistosomula (NMRI). The experiment in a line: phenotypic severity score (0-4); higher = more antischistosomal effect, active = 2 or more. Conditions: 10 µM.
Experiment [2] has as its system Schistosoma mansoni schistosomula (Liberian). In words: drug effect (1 - score/DMSO control score) (fraction); higher = more antischistosomal effect, active = 0.5 or more; extreme values may be limits of the assay. Conditions: 10 µM. An outline of the steps:
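Drug effect was calculated by comparing the mean score of the test wells with the mean score of the DMSO wells, and any negative value was set to zero. Duplicate wells of 50 Liberian-strain S. mansoni schistosomula, mechanically transformed from cercariae and pre-incubated at least 12 h, received 10 µM compound in Medium 199 with 5% FCS at 37 °C, 5% CO2, with 0.1% DMSO in the comparison wells. Visual scoring at 10× took place at 24, 48 and 72 h on a quarter-point scale from 3 (normal) to 0 (dead), and a plate counted only if its DMSO wells averaged at least 2.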

Values without a mark were called inactive.
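For phenotypic severity score (0-4) in this document: visual microscopic scoring of shape, motility and density changes versus 0.5% DMSO solvent controls, one point per descriptor, degeneracy or death scored 4, mean of duplicate wells.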

In the case of `NC(=O)c1cc(-c2ccsc2)ccc1OCCOc1ccccc1`, the phenotypic severity score in experiment [1] (24 h), in experiment [1] (48 h) and in experiment [1] (72 h) was 0 each time. The values for the drug effect in experiment [2] (24 h), in experiment [2] (48 h) and in experiment [2] (72 h) were 0.158, 0.111 and less than 0, respectively.

`COc1ccc2nccc(NC(=O)C3CCN(CCc4ccc(Cl)cc4)CC3)c2n1`: the phenotypic severity score in experiment [1] (24 h), in experiment [1] (48 h) and in experiment [1] (72 h) was 0 throughout. Besides, the drug effect in experiment [2] (24 h) was 0.05; in experiment [2] (48 h), 0.0556; in experiment [2] (72 h) it was 0.111.

Take `CCCn1c(CNc2ccccc2O)nc2ccccc21`: the phenotypic severity score in experiment [1] (24 h), in experiment [1] (48 h) and in experiment [1] (72 h) was 0 each time. For the same molecule, the drug effect was 0.136 in experiment [2] (24 h), 0.2 in experiment [2] (48 h) and 0.182 in experiment [2] (72 h).

As to `CCCS(=O)(=O)N1CCC(CO)(Cc2ccccc2C(F)(F)F)CC1`, the phenotypic severity score is 2 (active) in experiment [1] (24 h), 4 (active) in experiment [1] (48 h) and 4 (active) in experiment [1] (72 h). The drug effect in experiment [2] (24 h) was 0.243; in experiment [2] (48 h), 0.278; in experiment [2] (72 h) it was 0.75 (active).

On to `COc1ccc(OC(C)C(=O)Nc2ccc(Cl)cc2C)cc1` (configuration not stated), for which the phenotypic severity score in experiment [1] (24 h), in experiment [1] (48 h) and in experiment [1] (72 h) was 0 each time. The results for the drug effect in experiment [2] (24 h), in experiment [2] (48 h) and in experiment [2] (72 h) were 0.182, 0.35 and 0.345, respectively.

As for `CN(C(=O)c1cc2c(-c3cncnc3)cccc2[nH]1)c1ccccc1`, the phenotypic severity score in experiment [1] (24 h), in experiment [1] (48 h) and in experiment [1] (72 h) was 0 in each case. Moreover, the drug effect in experiment [2] (24 h) was 0.189; in experiment [2] (48 h), 0.278; in experiment [2] (72 h) it was 0.375.

Consider `COc1cc(CN2CCC3(C=Cc4ccccc43)CC2)cc2c1OCO2`, for which the phenotypic severity score was 1 in experiment [1] (24 h), 1 in experiment [1] (48 h) and 0 in experiment [1] (72 h). Also, the drug effect in experiment [2] (24 h) is 0.1; in experiment [2] (48 h) it was 0.135; in experiment [2] (72 h) it was 0.273.

On to `NS(=O)(=O)c1cccc(-c2ccc3ncc(N4CCOCC4)nc3c2)c1`, for which the phenotypic severity score in experiment [1] (24 h), in experiment [1] (48 h) and in experiment [1] (72 h) was 0 in each case. Besides, the drug effect in experiment [2] (24 h) is 0.15; in experiment [2] (48 h), 0.189; in experiment [2] (72 h) it was 0.455.

As for `Cc1[nH]c2cc(F)cc(F)c2c(=O)c1-c1ccc(Oc2ccc(OC(F)(F)F)cc2)cc1`, the phenotypic severity score in experiment [1] (24 h) is 2 (active); in experiment [1] (48 h), 4 (active); in experiment [1] (72 h), 4 (active). The figures for the drug effect in experiment [2] (24 h), in experiment [2] (48 h) and in experiment [2] (72 h) were 0.45, 0.778 (active) and 0.75 (active), respectively.

As to `Clc1cccc(C(c2ccc(CN3CCNCC3)cc2)n2ccnc2)c1` (configuration not stated), the phenotypic severity score in experiment [1] (24 h) was 1; in experiment [1] (48 h) it was 1; in experiment [1] (72 h), 4 (active). Also, the values for the drug effect in experiment [2] (24 h), in experiment [2] (48 h) and in experiment [2] (72 h) were 0.405, 0.667 (active) and 0.875 (active), respectively.

`CC(=O)NCC1CN(c2ccc(-c3ccc(CNCc4cn[nH]n4)cc3)c(F)c2)C(=O)O1` (configuration not stated): the phenotypic severity score in experiment [1] (24 h), in experiment [1] (48 h) and in experiment [1] (72 h) was 0 in each case. The drug effect is 0.05 in experiment [2] (24 h), 0.0556 in experiment [2] (48 h) and less than 0 in experiment [2] (72 h).

In the case of `CCC(Sc1nc2ccccc2o1)C(=O)Nc1nnc(C)s1` (configuration not stated), the phenotypic severity score in experiment [1] (24 h), in experiment [1] (48 h) and in experiment [1] (72 h) was 0 each time. Moreover, the drug effect in experiment [2] (24 h) was 0.1; in experiment [2] (48 h), 0.111; in experiment [2] (72 h), 0.312.

`NC(=O)c1cc(Br)ccc1OCCOc1ccccc1`: the phenotypic severity score in experiment [1] (24 h) is 1; in experiment [1] (48 h), 1; in experiment [1] (72 h), 2 (active). In addition, the drug effect in experiment [2] (24 h), in experiment [2] (48 h) and in experiment [2] (72 h) was less than 0 in each case.

Turning to `CNc1cc(C)nc(C2CN(C(=O)c3n[nH]c4ccccc34)CCO2)c1` (configuration not stated), the phenotypic severity score in experiment [1] (24 h), in experiment [1] (48 h) and in experiment [1] (72 h) was 0 in each case. Also, the results for the drug effect in experiment [2] (24 h), in experiment [2] (48 h) and in experiment [2] (72 h) were 0.158, 0.167 and 0.125, respectively.

With `CC(=O)NC[C@H]1CN(c2ccc(N3CCSCC3)c(F)c2)C(=O)O1`, the phenotypic severity score in experiment [1] (24 h), in experiment [1] (48 h) and in experiment [1] (72 h) was 0 in each case. The drug effect in experiment [2] (24 h) is 0.136; in experiment [2] (48 h), 0.2; in experiment [2] (72 h) it was 0.236.

As to `COc1ccc(-c2cc(NC(=O)c3ccc(F)cc3Cl)ccc2OC)cc1`, the phenotypic severity score in experiment [1] (24 h) was 0; in experiment [1] (48 h), 1; in experiment [1] (72 h) it was 0. Further, the drug effect in experiment [2] (24 h) is 0.0909; in experiment [2] (48 h) it was 0.25; in experiment [2] (72 h), 0.236.

Take `Cc1cccnc1NC(=O)c1cccc(OCc2c(C)noc2C)c1`: the phenotypic severity score in experiment [1] (24 h), in experiment [1] (48 h) and in experiment [1] (72 h) was 0 throughout. Further, the drug effect in experiment [2] (24 h) is 0.0909; in experiment [2] (48 h) it was 0.15; in experiment [2] (72 h), 0.127.

For `CS(=O)(=O)c1ccc(C(=O)N(CC2CCCO2)c2nc3ccccc3s2)cc1[N+](=O)[O-]` (configuration not stated), the phenotypic severity score in experiment [1] (24 h), in experiment [1] (48 h) and in experiment [1] (72 h) was 4 (active) throughout. Moreover, the drug effect in experiment [2] (24 h), in experiment [2] (48 h) and in experiment [2] (72 h) was 1 (active) each time.

With `O=C(NCc1ccoc1)N1CCN(Cc2ccc3c(c2)OCO3)CC1`, the phenotypic severity score in experiment [1] (24 h), in experiment [1] (48 h) and in experiment [1] (72 h) was 0 throughout. Also, the drug effect in experiment [2] (24 h) is 0.136; in experiment [2] (48 h), 0.2; in experiment [2] (72 h) it was 0.182.

In the case of `COc1ccc(Cn2cnc3c(-c4ccco4)nc(Cl)nc32)cc1`, the phenotypic severity score in experiment [1] (24 h), in experiment [1] (48 h) and in experiment [1] (72 h) was 0 throughout. For the same molecule, the results for the drug effect in experiment [2] (24 h), in experiment [2] (48 h) and in experiment [2] (72 h) were 0.105, 0.0556 and 0.125, respectively.

Consider `CC1CC1C(=O)NC1CCN(CC2(c3ccccc3)CCCCC2)CC1` (configuration not stated), for which the phenotypic severity score is 1 in experiment [1] (24 h), 0 in experiment [1] (48 h) and 0 in experiment [1] (72 h). The values for the drug effect in experiment [2] (24 h), in experiment [2] (48 h) and in experiment [2] (72 h) were less than 0, 0.0811 and 0.222, respectively.

In the case of `COc1cccn2c(C(=O)N3CCCCC3)c(C(F)(F)F)nc12`, the phenotypic severity score in experiment [1] (24 h), in experiment [1] (48 h) and in experiment [1] (72 h) was 0 throughout. Further, the drug effect in experiment [2] (24 h) was 0.182; in experiment [2] (48 h), 0.2; in experiment [2] (72 h), 0.127.

Source of the values: the supplement of paper PMC6805474.
